Test results as given in the supplement of paper PMC10849652.
About 7,900 targets were measured; listed, in parts, are those with a hit and a random draw of the rest. About 0.6% of all pairs of compound and target were hits. A number with no mark means an inactive call.

How the values were obtained:
Test in all cases: log2 fold change, soluble protein after heating vs DMSO (PISA); higher = thermal stabilisation; K562 cells, 10 uM, 30 min; active = over 0.2 and 3.5 SD of the protein, either way, in both replicates (recomputed)
[1] = compound: C1COCCN1CCN2C3=CC=CC=C3N=C2NC(=O)C4=CC(=CC=C4)[N+](=O)[O-] [IRAK-1-4 Inhibitor I]
Summary of the method: (§1)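 Values are thermal stability changes relative to control samples and are taken from duplicates. They are stated as log2 fold changes. Before quantification by TMTpro 16plex LC-MS/MS with equalised channel sums, K562 cells at 2×10^6 cells/mL were treated with 10 μM compound for 30 min, heated in aliquots for 3 min across 48°C-58°C, pooled, extracted in PBS with 0.5% NP-40 at 4°C, and centrifuged at 21,000xg for 90 min to give the soluble supernatant.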

[2] = compound: C=CC(=O)N1CCC[C@@H](n2nc(-c3ccc(Oc4ccccc4)cc3)c3c(N)ncnc32)C1 [ibrutinib]
Summary of the method: as §1

[3] = compound: CC(=O)c1cnc2ccc(-c3cc(Cl)c(O)c(Cl)c3)nc2c1N[C@H]1CC[C@H](CN(C)C)CC1
Summary of the method: as §1

[4] = compound: CC(C)(C)Cn1c(N)nc2ccc(-c3[nH]c(C(C)(C)C)nc3-c3ccc(F)cc3)nc21 [ralimetinib]
Summary of the method: as §1

[5] = compound: CC(C)(O)CC(=O)NCCn1ccc2ncnc(Nc3ccc(Oc4cccc(C(F)(F)F)c4)c(Cl)c3)c21
Summary of the method: as §1

[6] = compound: CC(C)C1=C2N=C(C=C(N2N=C1)NCC3=CC=CC=C3)NCCCCCCN
Summary of the method: as §1

[7] = compound: CC(C)C[C@@H](C=O)NC(=O)[C@H](CC(C)C)NC(=O)[C@H](CC(C)C)NC(=O)OCc1ccccc1
Summary of the method: as §1

[8] = compound: CC(C)N(C[C@H]1O[C@@H](n2cnc3c(N)ncnc32)[C@H](O)[C@@H]1O)[C@H]1C[C@@H](CCc2nc3cc(C(C)(C)C)ccc3[nH]2)C1 [pinometostat]
Summary of the method: as §1

[9] = compound: CC1=C(C(CC(=O)N1)C2=CC=C(C=C2)C(F)(F)F)C(=O)NC3=C(C=C4C(=C3)C=NN4)F
Summary of the method: as §1

[10] = compound: CC1=C(C2=C(C=C1)C(=O)C3=CC=CC=C3N2CCCN)C
Summary of the method: as §1

[11] = compound: CC1=C(C=C(C=C1)NC(=O)C2=CC(=CC=C2)C(C)(C)C#N)NC3=CC4=C(C=C3)N=CN(C4=O)C
Summary of the method: as §1

[12] = compound: CC1=C(C=C(C=C1)NC(=O)C2=CC(=CC=C2)N(C)C)NC(=O)C3=CC=C(C=C3)O
Summary of the method: as §1

[13] = compound: CC1=CC=C(C=C1)SC2=C3C=C(SC3=CN=C2)C(=O)N
Summary of the method: as §1

[14] = compound: CC1=NC(=CC=C1)C2=C(N=C(N2)C(C)(C)C)C3=CC4=NC=CN=C4C=C3
Summary of the method: as §1

[15] = compound: CCCCN(Cc1ccc(C(=O)NO)cc1)C(=O)Nc1ccccc1 [Nexturastat A]
Summary of the method: as §1

[16] = compound: CCCS(=O)(=O)Nc1ccc(F)c(C(=O)c2c[nH]c3ncc(-c4ccc(Cl)cc4)cc23)c1F [vemurafenib]
Summary of the method: as §1

[17] = compound: CCCS(=O)(=O)Nc1ccc(F)c(C(=O)c2c[nH]c3ncc(Cl)cc23)c1F
Summary of the method: as §1

[18] = compound: CCCc1cc(C)[nH]c(=O)c1CNC(=O)c1cc(-c2ccnc(N3CCN(C)CC3)c2)cc2c1cnn2C(C)C
Summary of the method: as §1

[19] = compound: CCN(CC)Cc1ccc2cc(COC(=O)Nc3ccc(C(=O)NO)cc3)ccc2c1 [givinostat]
Summary of the method: as §1

[20] = compound: CCN(CCCOc1ccc2c(Nc3cc(CC(=O)Nc4cccc(F)c4)[nH]n3)ncnc2c1)CCOP(=O)(O)O [barasertib]
Summary of the method: as §1

Chain of UniProt P22314 (P22314 whole entry, looked up): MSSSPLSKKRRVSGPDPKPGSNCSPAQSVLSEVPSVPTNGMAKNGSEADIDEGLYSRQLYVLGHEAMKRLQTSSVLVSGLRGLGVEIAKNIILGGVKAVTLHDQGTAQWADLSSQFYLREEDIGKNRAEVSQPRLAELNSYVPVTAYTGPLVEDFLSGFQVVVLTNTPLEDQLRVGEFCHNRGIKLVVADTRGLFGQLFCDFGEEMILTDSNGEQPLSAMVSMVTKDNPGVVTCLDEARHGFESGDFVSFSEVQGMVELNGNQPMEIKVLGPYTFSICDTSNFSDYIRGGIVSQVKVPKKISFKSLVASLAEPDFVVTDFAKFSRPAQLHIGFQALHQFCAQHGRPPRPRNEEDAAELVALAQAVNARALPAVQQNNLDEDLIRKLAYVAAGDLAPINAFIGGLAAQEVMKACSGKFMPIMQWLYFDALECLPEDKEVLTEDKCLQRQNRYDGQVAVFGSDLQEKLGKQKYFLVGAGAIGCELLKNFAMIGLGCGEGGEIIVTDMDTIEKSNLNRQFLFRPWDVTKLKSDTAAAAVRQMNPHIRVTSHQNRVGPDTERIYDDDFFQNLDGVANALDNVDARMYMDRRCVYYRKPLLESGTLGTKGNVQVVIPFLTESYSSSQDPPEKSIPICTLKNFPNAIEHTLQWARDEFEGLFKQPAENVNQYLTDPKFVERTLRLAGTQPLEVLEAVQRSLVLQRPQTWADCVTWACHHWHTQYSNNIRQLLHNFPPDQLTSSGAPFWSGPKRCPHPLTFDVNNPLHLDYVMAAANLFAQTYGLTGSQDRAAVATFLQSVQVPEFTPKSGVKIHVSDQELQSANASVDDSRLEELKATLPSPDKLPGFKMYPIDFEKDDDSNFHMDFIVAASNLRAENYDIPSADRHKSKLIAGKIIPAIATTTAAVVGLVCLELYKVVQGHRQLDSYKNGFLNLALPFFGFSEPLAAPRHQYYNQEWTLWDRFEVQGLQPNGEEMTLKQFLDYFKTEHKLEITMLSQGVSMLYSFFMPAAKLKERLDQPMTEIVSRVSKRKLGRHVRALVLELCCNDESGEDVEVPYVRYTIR
Chain of UniProt Q8IY95 (Q8IY95 whole entry, looked up): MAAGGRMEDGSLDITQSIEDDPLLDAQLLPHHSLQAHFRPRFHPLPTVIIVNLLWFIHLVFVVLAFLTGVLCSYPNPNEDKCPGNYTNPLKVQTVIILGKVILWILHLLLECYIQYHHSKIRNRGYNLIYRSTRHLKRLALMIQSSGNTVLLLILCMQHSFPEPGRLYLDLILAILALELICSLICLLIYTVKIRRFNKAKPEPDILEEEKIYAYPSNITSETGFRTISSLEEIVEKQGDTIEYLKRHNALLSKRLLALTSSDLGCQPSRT
Chain of UniProt Q9Y5K5 (Q9Y5K5 whole entry, looked up): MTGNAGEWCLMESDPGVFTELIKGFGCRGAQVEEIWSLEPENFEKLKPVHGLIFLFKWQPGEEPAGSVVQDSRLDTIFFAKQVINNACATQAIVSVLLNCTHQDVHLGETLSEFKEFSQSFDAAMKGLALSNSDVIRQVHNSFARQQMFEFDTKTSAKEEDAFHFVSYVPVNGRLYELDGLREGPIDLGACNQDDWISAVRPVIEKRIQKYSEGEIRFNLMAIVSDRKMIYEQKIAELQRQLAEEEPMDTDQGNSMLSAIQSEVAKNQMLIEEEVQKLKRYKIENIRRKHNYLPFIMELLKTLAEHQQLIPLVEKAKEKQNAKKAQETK
Chain of UniProt Q9NQ34 (Q9NQ34 whole entry, looked up): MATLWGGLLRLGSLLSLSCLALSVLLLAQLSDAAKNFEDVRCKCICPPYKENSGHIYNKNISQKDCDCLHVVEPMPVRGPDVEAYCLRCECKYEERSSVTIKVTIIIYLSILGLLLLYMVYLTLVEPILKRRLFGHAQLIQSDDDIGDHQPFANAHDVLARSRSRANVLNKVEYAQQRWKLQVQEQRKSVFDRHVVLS
Chain of UniProt Q9UID3 (Q9UID3 whole entry, looked up): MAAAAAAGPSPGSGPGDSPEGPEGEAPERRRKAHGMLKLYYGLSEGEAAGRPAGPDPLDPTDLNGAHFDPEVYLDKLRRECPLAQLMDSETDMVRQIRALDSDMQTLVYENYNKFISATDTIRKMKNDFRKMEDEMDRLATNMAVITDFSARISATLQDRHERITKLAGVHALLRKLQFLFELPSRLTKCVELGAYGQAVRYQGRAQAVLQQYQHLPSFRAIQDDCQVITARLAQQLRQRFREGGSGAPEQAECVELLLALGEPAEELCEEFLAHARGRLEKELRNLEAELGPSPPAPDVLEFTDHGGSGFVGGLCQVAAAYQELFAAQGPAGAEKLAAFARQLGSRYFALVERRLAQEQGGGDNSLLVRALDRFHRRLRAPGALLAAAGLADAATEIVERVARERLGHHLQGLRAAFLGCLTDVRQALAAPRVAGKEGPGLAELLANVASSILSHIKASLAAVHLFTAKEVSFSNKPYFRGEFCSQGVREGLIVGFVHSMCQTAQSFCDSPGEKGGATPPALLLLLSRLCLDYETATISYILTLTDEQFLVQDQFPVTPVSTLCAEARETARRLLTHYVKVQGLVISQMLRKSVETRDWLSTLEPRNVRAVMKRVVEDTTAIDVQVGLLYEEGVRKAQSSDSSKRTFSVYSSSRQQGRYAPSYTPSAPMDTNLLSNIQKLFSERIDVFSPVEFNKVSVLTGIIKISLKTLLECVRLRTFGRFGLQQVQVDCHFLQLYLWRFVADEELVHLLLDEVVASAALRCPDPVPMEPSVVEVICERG
Chain of UniProt O43396 (O43396 whole entry, looked up): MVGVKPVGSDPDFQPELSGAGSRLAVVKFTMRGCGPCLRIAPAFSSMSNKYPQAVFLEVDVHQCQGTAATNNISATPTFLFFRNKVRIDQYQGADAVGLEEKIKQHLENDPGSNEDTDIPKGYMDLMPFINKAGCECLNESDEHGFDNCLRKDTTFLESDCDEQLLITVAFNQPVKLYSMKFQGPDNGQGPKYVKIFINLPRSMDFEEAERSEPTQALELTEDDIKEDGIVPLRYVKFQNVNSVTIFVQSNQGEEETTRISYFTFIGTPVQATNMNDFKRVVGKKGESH
Chain of UniProt O43156 (O43156 whole entry, looked up): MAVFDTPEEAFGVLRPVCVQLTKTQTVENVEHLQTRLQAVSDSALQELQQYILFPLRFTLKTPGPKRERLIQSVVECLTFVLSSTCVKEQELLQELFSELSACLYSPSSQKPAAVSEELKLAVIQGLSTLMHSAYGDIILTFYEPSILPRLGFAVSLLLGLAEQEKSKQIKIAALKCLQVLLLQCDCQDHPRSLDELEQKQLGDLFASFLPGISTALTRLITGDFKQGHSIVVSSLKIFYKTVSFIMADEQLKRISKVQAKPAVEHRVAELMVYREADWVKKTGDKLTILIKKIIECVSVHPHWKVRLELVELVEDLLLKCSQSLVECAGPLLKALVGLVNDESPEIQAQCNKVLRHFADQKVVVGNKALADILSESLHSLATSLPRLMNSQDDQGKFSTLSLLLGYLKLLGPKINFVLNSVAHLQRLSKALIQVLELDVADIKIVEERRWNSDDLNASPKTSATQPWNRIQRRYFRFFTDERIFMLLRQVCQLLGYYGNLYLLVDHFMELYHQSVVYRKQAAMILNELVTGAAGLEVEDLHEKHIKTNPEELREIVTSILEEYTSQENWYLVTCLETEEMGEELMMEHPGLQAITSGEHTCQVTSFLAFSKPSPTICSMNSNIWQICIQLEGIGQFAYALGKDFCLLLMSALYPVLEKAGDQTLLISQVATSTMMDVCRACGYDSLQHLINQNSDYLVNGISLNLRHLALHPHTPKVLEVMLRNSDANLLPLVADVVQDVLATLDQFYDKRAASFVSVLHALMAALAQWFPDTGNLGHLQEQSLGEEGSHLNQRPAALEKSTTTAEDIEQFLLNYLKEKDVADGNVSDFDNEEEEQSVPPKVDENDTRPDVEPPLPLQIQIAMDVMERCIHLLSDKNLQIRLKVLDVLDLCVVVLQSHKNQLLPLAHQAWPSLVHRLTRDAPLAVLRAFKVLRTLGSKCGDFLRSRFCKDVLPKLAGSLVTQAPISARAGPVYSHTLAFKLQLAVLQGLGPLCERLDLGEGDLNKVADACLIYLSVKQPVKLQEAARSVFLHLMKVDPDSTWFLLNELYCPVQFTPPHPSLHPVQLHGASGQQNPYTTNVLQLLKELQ
Chain of UniProt Q96HV5 (Q96HV5 whole entry, looked up): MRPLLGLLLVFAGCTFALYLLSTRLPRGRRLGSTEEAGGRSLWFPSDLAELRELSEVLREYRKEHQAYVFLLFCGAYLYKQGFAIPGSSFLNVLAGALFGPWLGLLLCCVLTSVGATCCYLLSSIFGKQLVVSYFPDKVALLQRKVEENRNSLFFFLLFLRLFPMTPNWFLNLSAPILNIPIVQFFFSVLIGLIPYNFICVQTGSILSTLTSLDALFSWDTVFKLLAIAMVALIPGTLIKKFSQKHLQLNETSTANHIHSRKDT

| Target | log2 fold change [1] | log2 fold change [2] | log2 fold change [3] | log2 fold change [4] | log2 fold change [5] | log2 fold change [6] | log2 fold change [7] | log2 fold change [8] | log2 fold change [9] | log2 fold change [10] | log2 fold change [11] | log2 fold change [12] | log2 fold change [13] | log2 fold change [14] | log2 fold change [15] | log2 fold change [16] | log2 fold change [17] | log2 fold change [18] | log2 fold change [19] | log2 fold change [20] |
| --- | --- | --- | --- | --- | --- | --- | --- | --- | --- | --- | --- | --- | --- | --- | --- | --- | --- | --- | --- | --- |
| TMEM9B (UniProt Q9NQ34) | -0.019 | 0.038 | -0.083 | 0.324 (active) | 0.014 | -0.082 | -0.006 | 0.015 | 0.027 | 0.038 | -0.068 | 0.042 | 0.105 | 0.01 | -0.055 | 0.013 | 0.064 | 0.006 | -0.023 | -0.015 |
| TXNL1 (UniProt O43396) | -0.035 | -0.014 | -0.001 | -0.003 | -0.03 | -0.052 | 0.278 (active) | -0.029 | -0.027 | 0.038 | 0.02 | -0.105 | 0.007 | 0.098 | 0.117 | 0.037 | 0.079 | 0.015 | 0.114 | 0.045 |
| TMEM41A (UniProt Q96HV5) | -0.022 | -0.007 | -0.04 | 0.033 | 0.022 | 0.043 | -0.079 | -0.06 | 0.035 | 0.151 | 0.039 | 0.093 | 0.002 | 0.014 | -0.138 | -0.163 | -0.101 | -0.021 | -0.043 | 0.001 |
| UBA1 (UniProt P22314) | -0.145 | -0.058 | -0.047 | 0.068 | -0.15 | -0.363 (active) | -0.055 | 0.019 | 0.023 | 0.336 | 0.039 | -0.054 | 0.048 | 0.006 | -0.066 | 0.084 | 0.089 | 0.058 | 0.074 | 0.138 |
| TTI1 (UniProt O43156) | -0.012 | 0.009 | -0.065 | 0.1 | -0.113 | -0.059 | 0.016 | 0.13 | -0.011 | 0.074 | 0.147 | -0.027 | 0.086 | -0.026 | 0.02 | 0.082 | 0.095 | -0.016 | 0.135 | 0.068 |
| UCHL5 (UniProt Q9Y5K5) | -0.041 | -0.051 | -0.012 | 0.03 | -0.028 | -0.161 | 0.054 | -0.004 | -0.004 | -0.018 | 0.014 | -0.07 | 0.019 | 0.053 | 0.048 | 0.075 | 0.08 | 0.003 | 0.057 | 0.024 |
| VPS51 (UniProt Q9UID3) | 0.016 | -0.015 | 0.009 | 0.024 | -0.042 | -0.115 | 0.001 | 0.05 | 0.033 | 0.105 | 0 | -0.031 | -0.045 | 0.017 | 0.032 | 0.034 | 0.021 | 0.032 | 0.071 | 0.059 |
| TMEM192 (UniProt Q8IY95) | 0.047 | -0.014 | -0.012 | 0.025 | 0.004 | -0.481 (active) | 0.029 | 0.051 | -0.004 | -0.019 | 0.013 | -0.032 | 0.026 | -0.028 | 0.004 | -0.006 | -0.026 | -0.014 | -0.038 | -0.005 |
